The source made the active and inactive calls.

One test deals with Albumin (Bos taurus) (UniProt P02769). Nature of the test: bovine serum albumin binders on microarray, profiling panel, artefact control for SMM control protein annotation, biochemical, small-molecule microarray, Alexa647 label, 635/667 nm fluorescence (AID 1118).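 Also: score merges 667 nm emission intensity and signal-to-noise per printed compound spot.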 As to conditions: BSA-A647 binding, fluorescence 635 nm, higher = more signal.
Chain of Albumin (Bos taurus) (P02769 whole entry, looked up): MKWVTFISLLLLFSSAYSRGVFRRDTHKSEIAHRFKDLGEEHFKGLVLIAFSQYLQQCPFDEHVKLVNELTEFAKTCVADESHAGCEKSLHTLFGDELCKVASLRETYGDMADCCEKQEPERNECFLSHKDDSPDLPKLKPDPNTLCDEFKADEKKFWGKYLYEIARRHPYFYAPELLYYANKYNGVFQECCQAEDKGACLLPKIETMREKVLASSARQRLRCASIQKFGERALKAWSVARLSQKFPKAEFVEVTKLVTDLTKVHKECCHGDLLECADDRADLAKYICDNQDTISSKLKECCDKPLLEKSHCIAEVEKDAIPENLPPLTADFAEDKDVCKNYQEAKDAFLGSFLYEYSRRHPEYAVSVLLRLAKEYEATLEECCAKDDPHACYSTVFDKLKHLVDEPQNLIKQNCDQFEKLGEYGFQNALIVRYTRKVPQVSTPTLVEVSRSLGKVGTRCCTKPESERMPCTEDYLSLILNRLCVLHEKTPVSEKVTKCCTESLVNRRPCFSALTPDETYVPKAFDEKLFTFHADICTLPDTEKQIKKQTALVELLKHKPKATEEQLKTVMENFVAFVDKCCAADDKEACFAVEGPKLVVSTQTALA
Consider `CO[C@H]1COC(=O)CC=C[C@@H](C)COC(=O)[C@@H](C)NC(=O)CC=C[C@@H]1C`, for which the composite z-score was -1.07.
Still for that read-out and setting: the same measure for `C=C[C@H](OC)[C@@H](OC(=O)Nc1ccc(SC)cc1)c1ccc(O)c(F)c1`: 0.661.
Same read-out and setting: then `[N-]=[N+]=NCc1ccccc1C[C@@]1(C(=O)N2CCOCC2)N=C(c2ccc(OCCCO)cc2)O[C@@H]1c1ccccc1N=[N+]=[N-]`, with 1.02.
The compound `[N-]=[N+]=NCc1ccccc1C[C@@]1(C(=O)O)N=C(c2ccc(OCCCO)cc2)O[C@@H]1c1ccccc1N=[N+]=[N-]` came in with a composite z-score of 0.855.
On the same count and under the same terms, the same measure for `CSCC[C@@H]1NC(=O)CC=C[C@@H](C)COC(=O)[C@H](CCSC)NC(=O)CC=C[C@@H](C)COC1=O`: -0.767; for `C=C(COC)/C(=C/C[C@@H](OC(C)=O)c1cccc(OCCO)c1)c1cc(C(=O)OC)ccc1OC`: -0.458; for `CCOC(=O)C[C@H]1[C@H](OC(=O)c2cc3ccccc3oc2=O)[C@@H](NC(=O)C2CCCCC2)c2cc(OCCCO)ccc2N1C(=O)c1ccc2ccccc2n1`: 0.596.
On to `C=C(COC)C(=O)CC[C@H](OC(=O)c1ccccc1-c1ccccc1C(=O)O)c1cccc(OCCO)c1`, for which the composite z-score was -0.611.
Take `C=CC[C@]1(C(=O)OC)N=C(c2ccc(OCCCO)cc2)O[C@H]1c1ccccc1CN=[N+]=[N-]`: the composite z-score is -0.573.

Test system in a further test: not listed separately
Nature of the test: small-molecule microarray binders of probe aXIP, primary screen, biochemical, NeuroSMM set, 635/667 nm fluorescence (AID 1119).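 Also: probe is the protein aXip251-270 applied at 1 µg/mL to compound-printed slides; binding of probe to printed compounds measured as 667 nm fluorescence plus signal to noise.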 The note with it: higher = more signal, called active from +8 up or from −8 down.
For `O=[N+]([O-])c1ccc(C[n+]2ccc3ccc(O)cc3c2)o1`, the composite Z-score is 0.14 (inactive).
On the same count and under the same terms, then `O=C1O[C@@H](c2ccccc2)[C@@H](c2ccccc2)N2[C@@H](c3ccccc3OCCO)[C@]3(C(=O)Nc4ccc(C#CC5=CCCCC5)cc43)[C@@H](C(=O)O)[C@H]12`, with -0.114 (inactive); and `CCC#CCN(Cc1ccccc1Br)[C@H](/C=C/c1ccccc1)[C@@H](O)Cc1ccccc1`, with 0.12 (inactive); and `COCCOC(=O)N1C(=O)[C@@]2(c3cc(C#CC4(O)CCCCCC4)ccc31)[C@H](C(=O)N1CCCCCCC1)[C@H]1C(=O)O[C@H](c3ccccc3)[C@H](c3ccccc3)N1[C@@H]2c1ccc(O)cc1`, with 0.108 (inactive).
The same measure, in the same setting: the same measure for `C[N+](C)(C)CCCCNC(=O)[C@@H]1C[C@@H]2C(=O)N3CCC[C@H]3C(=O)N2[C@@H]1c1cccc(OCCO)c1`: 2.6 (inactive).
Same read-out and setting: the same measure for `C=CCN1C(=O)[C@]2(O[C@H](CCn3cc(CCO)nn3)[C@@H]([Si](C)(C)c3ccc(OC)cc3)[C@@H]2C)c2cc(NC(=O)c3ccc(OC)cc3)ccc21`: -0.624 (inactive); for `CO[C@H]1COC(=O)[C@@H](Cc2ccccc2)NC(=O)[C@@H](C)COC(=O)CC=C[C@@H]1C`: -0.179 (inactive); for `O=C1C2C=CC(C(O)c3ccccc3)N(n3cnnc3)C2C(=O)N1Cc1ccccc1` (stereo not given): 0.0912 (inactive).
Consider `C=C(COC)/C(=C/C[C@@H](OC(=O)c1ccncc1)c1ccc(OCCO)cc1)c1cc(C(=O)OC)ccc1OC`, for which the composite Z-score is 0.345 (inactive).
Same read-out and setting: then `O=C1C[C@@](C(=O)NCCN2CCOCC2)(c2ccc([N+](=O)[O-])cc2)[C@@H](c2ccc(CO)cc2)N1C1CCCCC1`, with -0.346 (inactive).
The same measure, in the same setting: the same measure for `COc1ccc(NN2C(C(O)c3cc(OC)c(OC)c(OC)c3)C=CC3C(=O)N(C4CCCCC4)C(=O)C32)cc1` (stereo not given): 0.487 (inactive).
For the compound `C=C(C)[C@@H]1CC=C(C(O)C2C=CC3C(=O)NC(=O)C3N2Nc2ccccn2)CC1` (stereo not given in full), the composite Z-score is 0.804 (inactive).
Same read-out and setting: the same measure for `O=C1OCCC/C=C\[C@H]2OC34C=CCN(CCN5CCOCC5)C(=O)[C@H]3N(CCCCCO)C(=O)[C@@H]4C12` (stereo not given in full): 1.39 (inactive); for `NC(=O)NCC#Cc1ccc2c(c1)[C@]1(C(=O)N2)[C@H](C(N)=O)[C@H]2C(=O)O[C@H](c3ccccc3)[C@H](c3ccccc3)N2[C@@H]1c1ccccc1OCCO`: 0.0219 (inactive); for `COc1ccc([Si](C)(C)[C@H]2[C@H](CCO)O[C@@]3(C(=O)N(Cc4ccccc4)c4ccc(N5C(=O)c6cccc7cccc5c67)cc43)[C@@H]2C)cc1`: -0.229 (inactive).
`CN(C)c1ccc(C(O)C2C=CC3C(=O)NC(=O)C3N2Nc2ccc(Cl)cc2Cl)cc1` (stereo not given): the composite Z-score is 0.66 (inactive).
On the same count and under the same terms, the same measure for `COC(=O)C(CC#Cc1ccc2c(c1)[C@]1(C(=O)N2)[C@H](C(=O)N2CCCCCCC2)[C@H]2C(=O)O[C@H](c3ccccc3)[C@H](c3ccccc3)N2[C@@H]1c1ccc(O)cc1)C(=O)OC`: 0.448 (inactive); for `C=CCNC(=O)[C@@H]1[C@H]2C(=O)O[C@H](c3ccccc3)[C@H](c3ccccc3)N2[C@H](c2ccc(OCCO)cc2)[C@@]12C(=O)N(C(=O)OCCOC)c1ccc(C#CC3(O)CCCCCC3)cc12`: 1.7 (inactive).
Still for that read-out and setting: the same measure for `CC(C)[Si]1(C(C)C)O[C@@H](c2ccccc2)c2cc(C3CC3)nc(-c3ccc(Oc4ccccc4)cc3)c21`: -0.233 (inactive).
Still for that read-out and setting: the same measure for `[N-]=[N+]=NCc1ccccc1C[C@]1(C(=O)N2CCCCC2)N=C(c2ccc(OCCCO)cc2)O[C@H]1c1ccccc1CN=[N+]=[N-]`: 0.375 (inactive); for `Cc1ccc(N2C(=O)c3ccccc3[C@@H](C(=O)NCC(F)(F)F)[C@@H]2c2ccc(CO)cc2)nc1`: 0.352 (inactive).
For `CC(C)N1CC=CC23O[C@@H]4/C=C\CCCOC(=O)C4[C@H]2C(=O)N(CCO)[C@@H]3C1=O` (stereo not given in full), the composite Z-score was 1.95 (inactive).
Same read-out and setting: the same measure for `O=C(NCC(F)(F)F)[C@@H]1c2ccccc2C(=O)N(Cc2ccccc2Cl)[C@H]1c1ccc(CO)cc1`: -0.152 (inactive).
Still for that read-out and setting: the same measure for `C=CCNC(=O)[C@H]1[C@@H]2C(=O)O[C@@H](c3ccccc3)[C@@H](c3ccccc3)N2[C@@H](c2ccccc2OCCO)[C@]12C(=O)N(C(=O)OCCOC)c1ccc(C#CCC(C(=O)OC)C(=O)OC)cc12`: 1.06 (inactive); for `C[C@@H]1C=CCC(=O)OC[C@H]2O[C@@H](C=C[C@@H]2O)[C@H](C)C=CCC(=O)OC[C@H]2O[C@H]1C=C[C@@H]2O`: 1.21 (inactive).
The same measure, in the same setting: then `Cc1ccc(S[C@]2(C(=O)NCCN3CCOCC3)CC(=O)N(C3Cc4ccccc4C3)[C@@H]2c2ccc(CO)cc2I)cc1`, with 2.61 (inactive).
As for `CC(C)CNC(=O)[C@@]1(C)c2ccccc2C(=O)N(Cc2ccc(OC(F)(F)F)cc2)[C@H]1c1ccc(CO)cc1`, the composite Z-score is 0.416 (inactive).
Same read-out and setting: then `CO[C@H]1COC(=O)CC=C[C@@H](C)COC(=O)[C@@H](C)NC(=O)CC=C[C@@H]1C`, with 2.3 (inactive).
The same measure, in the same setting: the same measure for `C=C[C@H](OC)[C@@H](OC(=O)Nc1ccc(SC)cc1)c1ccc(O)c(F)c1`: 1.13 (inactive).
Same read-out and setting: then `[N-]=[N+]=NCc1ccccc1C[C@@]1(C(=O)N2CCOCC2)N=C(c2ccc(OCCCO)cc2)O[C@@H]1c1ccccc1N=[N+]=[N-]`, with -0.188 (inactive); and `[N-]=[N+]=NCc1ccccc1C[C@@]1(C(=O)O)N=C(c2ccc(OCCCO)cc2)O[C@@H]1c1ccccc1N=[N+]=[N-]`, with 0.198 (inactive); and `CSCC[C@@H]1NC(=O)CC=C[C@@H](C)COC(=O)[C@H](CCSC)NC(=O)CC=C[C@@H](C)COC1=O`, with 0.559 (inactive).
Regarding `C=C(COC)/C(=C/C[C@@H](OC(C)=O)c1cccc(OCCO)c1)c1cc(C(=O)OC)ccc1OC`, the composite Z-score was -0.574 (inactive).
The same measure, in the same setting: the same measure for `CCOC(=O)C[C@H]1[C@H](OC(=O)c2cc3ccccc3oc2=O)[C@@H](NC(=O)C2CCCCC2)c2cc(OCCCO)ccc2N1C(=O)c1ccc2ccccc2n1`: -0.0789 (inactive); for `C=C(COC)C(=O)CC[C@H](OC(=O)c1ccccc1-c1ccccc1C(=O)O)c1cccc(OCCO)c1`: 0.61 (inactive); for `C=CC[C@]1(C(=O)OC)N=C(c2ccc(OCCCO)cc2)O[C@H]1c1ccccc1CN=[N+]=[N-]`: 3.17 (inactive).

(Values after PubChem BioAssay.)
